Tgondii IFNg = blocks Toxoplasma gondii growth in the presence of IFN-gamma; activity change, negative = inhibition, % (test concentration not listed); 69,000 compounds, 3.8% hits; Toxoplasma gondii growth in IFN-gamma-treated host cells; active compounds read low; in the data active means activity change below about -70%, passing the limit was not always enough;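 further: host cells are HeLa cells infected with Toxoplasma gondii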
* marks the source's active call; other numbers are inactive results. Shown is part of a subset that was picked to be rich in hits.

How did COc1cc(OC)c(CN2CCCC(Cn3ccnc3C)C2)c(OC)c1 (configuration not stated) do in these assays?
Tgondii IFNg: -2

Results for CCNC(=O)/C=C/c1cccc(Br)c1 ?
Tgondii IFNg: 31

What do the screens show for `COc1ccc2c3c(n(C)c2c1)[C@H](CO)N(C(=O)Cc1ccccn1)CC31CN(CC2CCCCC2)C1`?
Tgondii IFNg: -45

Results for Cc1oc(-c2ccc(NC(=O)Cc3cccc(F)c3)cc2)nc1Cn1cccn1 ?
Tgondii IFNg: -87*

What do the screens show for `O=C(Cn1ncc2c(N3CCCCCC3)ncnc21)Nc1ccc(F)cc1`?
Tgondii IFNg: -3

How did CC(C)[C@H]1COCc2cnnn2CCC[C@@H](C)C(=O)N1 do in these assays?
Tgondii IFNg: 2

What do the screens show for `COc1cc2c(cc1OC)C(Nc1nc(-c3ccccc3)cs1)=NC(C)(C)C2`?
Tgondii IFNg: -67

How did Cc1cc(C)cc(NC(=O)CN2C(=O)CCc3cc(S(=O)(=O)N4CCC(C)CC4)ccc32)c1 do in these assays?
Tgondii IFNg: 19

What do the screens show for `CC(C)c1nc(Cn2ccnc2-c2ccc(C3CCCCO3)s2)no1` (configuration not stated)?
Tgondii IFNg: 25

What do the screens show for `CC(C)(C)c1cc(-c2csc(-c3ccc(Cl)cc3)n2)cc(C(C)(C)C)c1O`?
Tgondii IFNg: 58

What do the screens show for `COc1ccc2ccc(OCc3nc(C(=O)N4CC(n5cccn5)C4)co3)cc2c1`?
Tgondii IFNg: -19

How did CCCCc1nc(Cl)c(CN2Cc3ccccc3OC(CN(C)C)C2)[nH]1 (configuration not stated) do in these assays?
Tgondii IFNg: 23

How did COc1ccc(CN2CC(C(=O)N3CCOCC3)C3(CCOCC3)C2)cc1 (configuration not stated) do in these assays?
Tgondii IFNg: -7

What do the screens show for `COc1ccc(-c2c(C)nn3c(C4CCN(Cc5ccccc5)C4)ccnc23)cc1OC` (configuration not stated)?
Tgondii IFNg: -10

Results for Cc1nc(-c2cccc(-c3cccc4ccnn34)c2)no1 ?
Tgondii IFNg: 8

Results for Cc1ccoc1C(=O)N1CCC(c2n[nH]c(=O)n2Cc2ccccc2)CC1 ?
Tgondii IFNg: -50

What do the screens show for `O=C(Nc1ccccc1)Nc1ccc(Cl)cc1SCc1ccccc1`?
Tgondii IFNg: -77*

What do the screens show for `Cc1nc(CN2CCC3(CC2)NC(=O)CC3c2ccccc2)cs1` (configuration not stated)?
Tgondii IFNg: 6

What do the screens show for `CCc1cccc(NC(=O)c2nc(Nc3ccccc3)c3ccccc3n2)c1`?
Tgondii IFNg: -72*

How did COc1cccc(NC(=O)c2ccc3nnc(C4CCN(Cc5ccccc5)C4)n3c2)c1 (configuration not stated) do in these assays?
Tgondii IFNg: -16

How did Cc1cccc(-c2ccc([C@H]3[C@@H](CO)N4CCCCN(S(=O)(=O)c5ccccc5F)C[C@H]34)cc2)c1 do in these assays?
Tgondii IFNg: -80*

Results for Cc1cc(=O)oc2c(CN(C)C)c(O)ccc12 ?
Tgondii IFNg: -2

How did COc1cccc(C(=O)N2CCc3c([nH]c4ccccc34)C2c2ccc(C)cc2)c1 (configuration not stated) do in these assays?
Tgondii IFNg: -126*

What do the screens show for `COc1ccc(Cl)cc1CN(C)C(=O)c1cccc(NCC(=O)O)c1`?
Tgondii IFNg: -4

How did CO[C@@H](CN(C)C(=O)C1CCOCC1)[C@@H](C)CN(C(=O)Nc1ccc(C(F)(F)F)cc1)[C@H](C)CO do in these assays?
Tgondii IFNg: -53

What do the screens show for `COc1cccc2ccc(CN(C)Cc3cccc4ncccc34)nc12`?
Tgondii IFNg: 1

What do the screens show for `COc1ccc(-c2c(C)c3ccc(OCC(C)=O)cc3oc2=O)cc1`?
Tgondii IFNg: 202

What do the screens show for `O=S(=O)(c1ccc2ccccc2c1)N1CCC2(CC1)Nc1cc(F)ccc1-n1cccc12`?
Tgondii IFNg: 3

Results for O=C1CCc2cc(S(=O)(=O)Nc3ccc(Br)cc3)cc3c2N1CC3 ?
Tgondii IFNg: 243

How did CCn1c(C2CCCN(S(=O)(=O)C3CC3)C2)nn(CCN(C)C)c1=O (configuration not stated) do in these assays?
Tgondii IFNg: 0

Results for COc1ccc(C)cc1Nc1nc(-c2nnc(-c3cccc(C)c3)o2)nc2ccccc12 ?
Tgondii IFNg: 59

How did COc1ccc(C(=O)Nc2ccc3nc(C)c(C)nc3c2)cc1OCc1ccccn1 do in these assays?
Tgondii IFNg: 11

What do the screens show for `COc1cc2c(cc1C1CC(=O)Nc3[nH]ncc31)CCC2` (configuration not stated)?
Tgondii IFNg: 4

What do the screens show for `CC1(C)[C@@H](O)CC[C@]2(C)[C@H]3C(=O)C=C4[C@@H]5C[C@@](C)(C(=O)O)CC[C@]5(C)CC[C@@]4(C)[C@]3(C)CC[C@@H]12`?
Tgondii IFNg: 10

How did Cc1cn([C@H]2O[C@@H](CO)[C@H](O)[C@@H]2F)c(=O)[nH]c1=O do in these assays?
Tgondii IFNg: 18

Results for Nc1ccc(-c2ccc3ncc4ccc(=O)n(-c5cccc(C(F)(F)F)c5)c4c3c2)cn1 ?
Tgondii IFNg: -76*

How did CC1(C)CC2(CCCN(Cc3nc4c(c(=O)[nH]3)C3(CCCCC3)Cc3ccccc3-4)C2)CCO1 (configuration not stated) do in these assays?
Tgondii IFNg: -85*

How did O=C1NC(=O)C(c2cnc3ccccn23)=C1c1cn2c3c(cc(F)cc13)CN(C(=O)N1CCCCC1)CC2 do in these assays?
Tgondii IFNg: -87*

How did CC(C)Cn1cncc1CNC1CCN(c2ccc3c(c2)OCO3)CC1 do in these assays?
Tgondii IFNg: -7

Results for COCCn1c(C)nc2nnc3ccc(C(=O)C4CC4)cc3c21 ?
Tgondii IFNg: 18

How did O=C1CCC2(CCCO2)CCN1Cc1ccccc1-n1cccn1 (configuration not stated) do in these assays?
Tgondii IFNg: -1

Results for CCOCC1c2c(cnn2CC)CCN1Cc1ccc2c(c1)OCO2 (configuration not stated) ?
Tgondii IFNg: 243

Results for c1ccc(O[C@H]2CC[C@@H]3[C@H]2OCCN3c2ccncn2)nc1 ?
Tgondii IFNg: -5

What do the screens show for `O=C(NC(=S)SCc1ccccc1)c1ccc(C(F)(F)F)cc1`?
Tgondii IFNg: -10

Results for COc1ncccc1NC(=O)c1cc(-c2cnc(N3CCCC3)nc2)cn1CC1CC1 ?
Tgondii IFNg: -45

Results for Cc1ccc(C(=O)Nc2ccc(-c3nc(-c4ccccc4)co3)cc2)cc1 ?
Tgondii IFNg: 25

How did Cc1cc(C#N)cc(C)c1Oc1nc(Nc2ccc(C#N)cc2)nc(N)c1Br do in these assays?
Tgondii IFNg: -86*

What do the screens show for `Clc1ccc(-c2cc(-c3cccs3)c(-c3ccccc3)o2)cc1`?
Tgondii IFNg: 141

Results for CCCCN(Cc1ccc(F)cc1)C(=O)c1ccn[nH]1 ?
Tgondii IFNg: 1

How did CCN(CC)c1ncnc2c1cnn2CC(=O)Nc1ccccc1F do in these assays?
Tgondii IFNg: 2

Results for Cc1cc(-c2cc(NCCO)nc3[nH]ccc23)nc(N2CCCCC2)n1 ?
Tgondii IFNg: -32

How did CC(C)C(=O)N1CC[C@@H]2N(C)CC[C@@]2(C(=O)N2CCOCC2)CC1 do in these assays?
Tgondii IFNg: 8

How did CCCCC(=O)O[C@H]1CC[C@H]2[C@@H]3CCc4cc(O)ccc4[C@H]3CC[C@]12C do in these assays?
Tgondii IFNg: -35

Results for Cc1cc(C)cc(NC(=O)CC(=O)NCc2ccccc2)c1 ?
Tgondii IFNg: -86*

How did O=C(NCCc1csc(-c2ccc(F)cc2)n1)c1ccc(Br)cc1 do in these assays?
Tgondii IFNg: -79*

Assay outcomes as filed in PubChem.
